# Test results as given in paper PMC8384837, “Expanding the binding specificity for RNA recognition by a PUF domain”.
# Assays:
# Test in all cases: yeast three-hybrid, YBZ-1, SC-Leu-His + 0.5 mM 3-AT, 4 days
# Settings in all cases: tags: N-Gal4 AD-HA kept; label: inside an RPR1-promoter hybrid RNA with tandem MS2 sites; ssRNA
# [1] = biological target: PUM1 PUF domain R5-MRE (Homo sapiens, UniProt Q14671 828-1176, C1007M;Q1011E)
# How it was run: (§1)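 Each repeat of the Pumilio-1 PUF domain was randomized at its three base-contacting residues, and these libraries were co-expressed from a centromeric plasmid with matching RNA elements in strain YBZ-1. After four days on SC-Leu (input) or SC-Leu-His + 0.5 mM 3-AT (selection), the repeat regions were PCR-amplified and Illumina-sequenced. The interaction score compares variant frequency between input and selection as a log change, computed in log2 with a pseudocount of 1 for absent variants.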
# [2] = biological target: PUM1 PUF domain R4-SCS (Homo sapiens, UniProt Q14671 828-1176, N971S;H972C;Q975S)
# How it was run: as §1
# [3] = biological target: PUM1 PUF domain R4-HNI (Homo sapiens, UniProt Q14671 828-1176, N971H;H972N;Q975I)
# How it was run: as §1
# [4] = biological target: PUM1 PUF domain R5-TKR (Homo sapiens, UniProt Q14671 828-1176, C1007T;R1008K;Q1011R)
# How it was run: as §1
# [5] = biological target: PUM1 PUF domain R5-KAD (Homo sapiens, UniProt Q14671 828-1176, C1007K;R1008A;Q1011D)
# How it was run: as §1
# [6] = biological target: PUM1 PUF domain R5-DLR (Homo sapiens, UniProt Q14671 828-1176, C1007D;R1008L;Q1011R)
# How it was run: as §1
# [7] = biological target: PUM1 PUF domain R4-SNF (Homo sapiens, UniProt Q14671 828-1176, N971S;H972N;Q975F)
# How it was run: as §1
# [8] = biological target: PUM1 PUF domain R1-TFE (Homo sapiens, UniProt Q14671 828-1176, S863T;R864F;Q867E)
# How it was run: as §1
# [9] = biological target: PUM1 PUF domain R3-GRV (Homo sapiens, UniProt Q14671 828-1176, C935G;Q939V)
# How it was run: as §1
# [10] = biological target: PUM1 PUF domain R8-GWQ (Homo sapiens, UniProt Q14671 828-1176, N1122G;Y1123W)
# How it was run: as §1
# Chain of PUM1 PUF domain R4-SNF (Q14671 828-1176 N971S/H972N/Q975F): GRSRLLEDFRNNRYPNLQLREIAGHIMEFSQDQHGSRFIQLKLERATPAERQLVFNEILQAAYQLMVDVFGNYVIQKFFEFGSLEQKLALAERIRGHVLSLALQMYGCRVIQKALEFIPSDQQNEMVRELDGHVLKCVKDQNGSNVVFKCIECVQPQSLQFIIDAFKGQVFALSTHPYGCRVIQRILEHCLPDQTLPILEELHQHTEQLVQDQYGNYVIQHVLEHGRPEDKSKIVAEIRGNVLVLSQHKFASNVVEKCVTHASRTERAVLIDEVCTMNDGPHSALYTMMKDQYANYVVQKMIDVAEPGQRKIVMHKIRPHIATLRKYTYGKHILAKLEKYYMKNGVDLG
# Chain of PUM1 PUF domain R5-KAD (Q14671 828-1176 C1007K/R1008A/Q1011D): as the sequence (Q14671 828-1176 N971S/H972N/Q975F) above, with S144N, N145H, F148Q, C180K, R181A, Q184D counted along it
# Chain of PUM1 PUF domain R5-DLR (Q14671 828-1176 C1007D/R1008L/Q1011R): as the sequence (Q14671 828-1176 N971S/H972N/Q975F) above, with S144N, N145H, F148Q, C180D, R181L, Q184R counted along it
# Chain of PUM1 PUF domain R5-TKR (Q14671 828-1176 C1007T/R1008K/Q1011R): as the sequence (Q14671 828-1176 N971S/H972N/Q975F) above, with S144N, N145H, F148Q, C180T, R181K, Q184R counted along it
sequence,measurement,setting,value
GGCUAGAACUAGUGGAUCCCCCGGCGCCCGGCGGCUCGAGCCCGGGUAAGUGUGAAUAGUCUGCAUGCCGCCGGGCGCCAUGCCUGCAGGUCGACUCUAGAAAACAUG,binding signal,[1],2.77 log2 enrichment (interaction score)
GGCUAGAACUAGUGGAUCCCCCGGCGCCCGGCGGCUCGAGCCCGGGUAAGUGUAUAUAGUCUGCAUGCCGCCGGGCGCCAUGCCUGCAGGUCGACUCUAGAAAACAUG,binding signal,[2],1.72 log2 enrichment (interaction score)
same,binding signal,[3],4.84 log2 enrichment (interaction score)
GGCUAGAACUAGUGGAUCCCCCGGCGCCCGGCGGCUCGAGCCCGGGUAAGUGUCAAUAGUCUGCAUGCCGCCGGGCGCCAUGCCUGCAGGUCGACUCUAGAAAACAUG,binding signal,[4],6.59 log2 enrichment (interaction score)
same,binding signal,[5],2.78 log2 enrichment (interaction score)
same,binding signal,[6],4.71 log2 enrichment (interaction score)
GGCUAGAACUAGUGGAUCCCCCGGCGCCCGGCGGCUCGAGCCCGGGUAAGUGUACAUAGUCUGCAUGCCGCCGGGCGCCAUGCCUGCAGGUCGACUCUAGAAAACAUG,binding signal,[2],0.74 log2 enrichment (interaction score)
same,binding signal,[7],3.39 log2 enrichment (interaction score)
GGCUAGAACUAGUGGAUCCCCCGGCGCCCGGCGGCUCGAGCCCGGGUAAGUGUAAAUGGUCUGCAUGCCGCCGGGCGCCAUGCCUGCAGGUCGACUCUAGAAAACAUG,binding signal,[8],6.33 log2 enrichment (interaction score)
GGCUAGAACUAGUGGAUCCCCCGGCGCCCGGCGGCUCGAGCCCGGGUAAGUGUUAAUAGUCUGCAUGCCGCCGGGCGCCAUGCCUGCAGGUCGACUCUAGAAAACAUG,binding signal,[1],0.96 log2 enrichment (interaction score)
GGCUAGAACUAGUGGAUCCCCCGGCGCCCGGCGGCUCGAGCCCGGGUAAGUGUAAAUAGUCUGCAUGCCGCCGGGCGCCAUGCCUGCAGGUCGACUCUAGAAAACAUG,binding signal,[9],2.81 log2 enrichment (interaction score)
same,binding signal,[10],2.82 log2 enrichment (interaction score)
same,binding signal,[2],2.13 log2 enrichment (interaction score)
same,binding signal,[1],1.14 log2 enrichment (interaction score)
GGCUAGAACUAGUGGAUCCCCCGGCGCCCGGCGGCUCGAGCCCGGGUAAGCGUAAAUAGUCUGCAUGCCGCCGGGCGCCAUGCCUGCAGGUCGACUCUAGAAAACAUG,binding signal,[10],3.56 log2 enrichment (interaction score)
GGCUAGAACUAGUGGAUCCCCCGGCGCCCGGCGGCUCGAGCCCGGGUAAGUGUAAUUAGUCUGCAUGCCGCCGGGCGCCAUGCCUGCAGGUCGACUCUAGAAAACAUG,binding signal,[9],1.12 log2 enrichment (interaction score)
GGCUAGAACUAGUGGAUCCCCCGGCGCCCGGCGGCUCGAGCCCGGGUAAGUGUAAAUUGUCUGCAUGCCGCCGGGCGCCAUGCCUGCAGGUCGACUCUAGAAAACAUG,binding signal,[8],3.49 log2 enrichment (interaction score)
